Experimental findings from ChEMBL document CHEMBL1961873, “Compounds: GSK PKIS; Assays: Nanosyn kinase panel” (2012) are described below.

The target in experiment [1] is T1, Inhibitor of nuclear factor kappa-B kinase subunit epsilon (Homo sapiens) (UniProt Q14164).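 Note: reported values are averaged percent inhibition figures against human IKKε.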
T1 sequence (whole entry): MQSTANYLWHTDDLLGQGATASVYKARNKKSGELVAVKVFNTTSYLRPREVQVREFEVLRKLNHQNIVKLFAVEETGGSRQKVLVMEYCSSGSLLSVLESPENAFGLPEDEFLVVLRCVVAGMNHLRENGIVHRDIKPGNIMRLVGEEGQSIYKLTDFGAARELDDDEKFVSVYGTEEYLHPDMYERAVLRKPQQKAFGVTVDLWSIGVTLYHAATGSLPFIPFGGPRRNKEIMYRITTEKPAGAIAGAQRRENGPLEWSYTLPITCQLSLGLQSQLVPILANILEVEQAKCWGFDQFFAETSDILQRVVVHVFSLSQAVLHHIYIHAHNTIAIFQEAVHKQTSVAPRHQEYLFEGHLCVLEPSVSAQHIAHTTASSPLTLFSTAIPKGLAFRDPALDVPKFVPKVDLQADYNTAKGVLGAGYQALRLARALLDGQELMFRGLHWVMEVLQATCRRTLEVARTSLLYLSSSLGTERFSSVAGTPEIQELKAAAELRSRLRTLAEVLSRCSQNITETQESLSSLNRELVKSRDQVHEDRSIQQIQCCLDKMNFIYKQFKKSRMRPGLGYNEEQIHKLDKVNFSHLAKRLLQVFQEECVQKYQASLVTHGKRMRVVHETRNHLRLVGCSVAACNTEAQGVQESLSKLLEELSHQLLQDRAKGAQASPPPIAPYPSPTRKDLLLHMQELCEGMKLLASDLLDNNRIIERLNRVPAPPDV
Particulars: at 1 µM.

For experiment [2], the target named is T2, Serine/threonine-protein kinase Nek1 (Homo sapiens) (UniProt Q96PY6).
T2 sequence (whole entry): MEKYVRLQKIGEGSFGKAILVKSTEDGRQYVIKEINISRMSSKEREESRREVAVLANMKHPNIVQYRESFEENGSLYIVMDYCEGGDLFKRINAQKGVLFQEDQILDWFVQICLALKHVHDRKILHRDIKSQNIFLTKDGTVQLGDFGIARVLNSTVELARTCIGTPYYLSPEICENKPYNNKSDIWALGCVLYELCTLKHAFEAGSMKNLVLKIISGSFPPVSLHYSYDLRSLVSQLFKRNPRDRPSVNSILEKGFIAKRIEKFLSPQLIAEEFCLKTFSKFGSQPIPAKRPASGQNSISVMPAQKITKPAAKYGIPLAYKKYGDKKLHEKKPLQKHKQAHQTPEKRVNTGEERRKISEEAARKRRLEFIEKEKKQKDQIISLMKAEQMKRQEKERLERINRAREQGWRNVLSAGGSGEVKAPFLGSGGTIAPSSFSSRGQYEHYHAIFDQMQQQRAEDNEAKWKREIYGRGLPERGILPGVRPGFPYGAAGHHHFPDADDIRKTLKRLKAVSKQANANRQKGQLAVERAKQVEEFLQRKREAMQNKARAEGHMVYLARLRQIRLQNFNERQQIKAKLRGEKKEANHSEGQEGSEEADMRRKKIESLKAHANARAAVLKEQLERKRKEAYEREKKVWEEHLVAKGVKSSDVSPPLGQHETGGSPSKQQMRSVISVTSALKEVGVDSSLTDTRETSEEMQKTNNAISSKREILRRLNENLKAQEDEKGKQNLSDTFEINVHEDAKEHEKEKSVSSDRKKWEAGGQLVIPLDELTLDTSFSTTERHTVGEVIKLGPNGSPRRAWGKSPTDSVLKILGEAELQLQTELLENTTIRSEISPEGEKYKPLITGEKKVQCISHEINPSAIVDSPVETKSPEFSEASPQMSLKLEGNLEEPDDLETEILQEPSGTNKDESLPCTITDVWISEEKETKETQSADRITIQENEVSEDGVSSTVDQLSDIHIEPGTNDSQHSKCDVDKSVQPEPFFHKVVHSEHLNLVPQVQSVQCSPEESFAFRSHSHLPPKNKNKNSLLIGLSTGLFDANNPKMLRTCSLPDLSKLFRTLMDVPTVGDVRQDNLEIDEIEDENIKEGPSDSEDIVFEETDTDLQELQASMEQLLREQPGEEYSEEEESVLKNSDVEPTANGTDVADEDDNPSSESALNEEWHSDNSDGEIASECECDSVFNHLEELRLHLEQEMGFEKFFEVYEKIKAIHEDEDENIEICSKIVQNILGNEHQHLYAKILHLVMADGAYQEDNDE
Conditions: at 0.1 µM.

The target of experiment [3] is T2, Serine/threonine-protein kinase Nek1 (Homo sapiens). Particulars: at 1 µM.
Experiment [4] concerns the target T3, Serine/threonine-protein kinase Nek2 (Homo sapiens) (UniProt P51955).
T3 sequence (whole entry): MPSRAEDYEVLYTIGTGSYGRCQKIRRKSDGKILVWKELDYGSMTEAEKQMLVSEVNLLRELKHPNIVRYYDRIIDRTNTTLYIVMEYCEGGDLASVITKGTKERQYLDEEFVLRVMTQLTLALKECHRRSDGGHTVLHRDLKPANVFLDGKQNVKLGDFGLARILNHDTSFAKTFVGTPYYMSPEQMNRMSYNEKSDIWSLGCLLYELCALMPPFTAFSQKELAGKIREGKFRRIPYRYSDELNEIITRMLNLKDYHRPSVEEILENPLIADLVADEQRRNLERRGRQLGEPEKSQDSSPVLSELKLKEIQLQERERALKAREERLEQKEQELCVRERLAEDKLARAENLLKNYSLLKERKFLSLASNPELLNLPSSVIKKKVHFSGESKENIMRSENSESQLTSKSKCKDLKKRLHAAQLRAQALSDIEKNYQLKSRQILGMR
Conditions: at 0.1 µM.

The target of experiment [5] is T3, Serine/threonine-protein kinase Nek2 (Homo sapiens). Particulars: at 1 µM.
Experiment [6] addresses Serine/threonine-protein kinase Nek6 (Homo sapiens) (UniProt Q9HC98). Particulars: at 0.1 µM.
For experiment [7] the target is unchanged. Conditions: at 1 µM.
Experiment [8] deals with Serine/threonine-protein kinase Nek7 (Homo sapiens) (UniProt Q8TDX7). Particulars: at 0.1 µM.
The target is the same in experiment [9]. Conditions: at 1 µM.
Experiment [10] has as its target T4, Serine/threonine-protein kinase Nek9 (Homo sapiens) (UniProt Q8TD19).
T4 sequence (whole entry): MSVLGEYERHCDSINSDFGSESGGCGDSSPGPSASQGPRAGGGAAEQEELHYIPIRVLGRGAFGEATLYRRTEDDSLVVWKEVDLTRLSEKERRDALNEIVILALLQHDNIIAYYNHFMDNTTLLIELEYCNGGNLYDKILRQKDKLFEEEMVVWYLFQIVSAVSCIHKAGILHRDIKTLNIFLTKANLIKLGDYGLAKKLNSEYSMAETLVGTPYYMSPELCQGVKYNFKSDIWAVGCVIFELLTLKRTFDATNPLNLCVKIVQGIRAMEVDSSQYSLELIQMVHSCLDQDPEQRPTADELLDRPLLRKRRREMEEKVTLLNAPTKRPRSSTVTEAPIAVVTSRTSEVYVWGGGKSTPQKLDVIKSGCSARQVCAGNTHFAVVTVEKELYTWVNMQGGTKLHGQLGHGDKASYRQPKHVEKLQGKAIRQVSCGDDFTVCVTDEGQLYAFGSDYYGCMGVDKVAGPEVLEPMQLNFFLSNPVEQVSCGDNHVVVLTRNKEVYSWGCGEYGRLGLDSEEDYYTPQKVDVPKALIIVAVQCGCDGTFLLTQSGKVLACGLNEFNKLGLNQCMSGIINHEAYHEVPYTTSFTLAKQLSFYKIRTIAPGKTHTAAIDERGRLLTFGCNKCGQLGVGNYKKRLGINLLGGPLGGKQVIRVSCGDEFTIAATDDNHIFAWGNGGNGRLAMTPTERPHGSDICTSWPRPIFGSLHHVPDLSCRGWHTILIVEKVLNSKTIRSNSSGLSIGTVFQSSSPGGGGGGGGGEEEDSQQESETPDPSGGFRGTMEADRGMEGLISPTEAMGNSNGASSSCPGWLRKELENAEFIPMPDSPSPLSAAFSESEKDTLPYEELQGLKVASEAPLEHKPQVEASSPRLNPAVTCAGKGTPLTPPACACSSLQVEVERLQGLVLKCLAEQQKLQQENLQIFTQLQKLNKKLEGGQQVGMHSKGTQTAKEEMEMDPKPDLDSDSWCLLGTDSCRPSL
Conditions: at 0.1 µM.

In experiment [11] the target is T4, Serine/threonine-protein kinase Nek9 (Homo sapiens). Particulars: at 1 µM.
Experiment [12] has as its target Serine/threonine-protein kinase PLK1 (Homo sapiens) (UniProt P53350). Particulars: at 0.1 µM.
For experiment [13] the target is unchanged. Particulars: at 1 µM.
Experiment [14] has as its target T5, Dual specificity protein kinase TTK (Homo sapiens) (UniProt P33981).
T5 sequence (whole entry): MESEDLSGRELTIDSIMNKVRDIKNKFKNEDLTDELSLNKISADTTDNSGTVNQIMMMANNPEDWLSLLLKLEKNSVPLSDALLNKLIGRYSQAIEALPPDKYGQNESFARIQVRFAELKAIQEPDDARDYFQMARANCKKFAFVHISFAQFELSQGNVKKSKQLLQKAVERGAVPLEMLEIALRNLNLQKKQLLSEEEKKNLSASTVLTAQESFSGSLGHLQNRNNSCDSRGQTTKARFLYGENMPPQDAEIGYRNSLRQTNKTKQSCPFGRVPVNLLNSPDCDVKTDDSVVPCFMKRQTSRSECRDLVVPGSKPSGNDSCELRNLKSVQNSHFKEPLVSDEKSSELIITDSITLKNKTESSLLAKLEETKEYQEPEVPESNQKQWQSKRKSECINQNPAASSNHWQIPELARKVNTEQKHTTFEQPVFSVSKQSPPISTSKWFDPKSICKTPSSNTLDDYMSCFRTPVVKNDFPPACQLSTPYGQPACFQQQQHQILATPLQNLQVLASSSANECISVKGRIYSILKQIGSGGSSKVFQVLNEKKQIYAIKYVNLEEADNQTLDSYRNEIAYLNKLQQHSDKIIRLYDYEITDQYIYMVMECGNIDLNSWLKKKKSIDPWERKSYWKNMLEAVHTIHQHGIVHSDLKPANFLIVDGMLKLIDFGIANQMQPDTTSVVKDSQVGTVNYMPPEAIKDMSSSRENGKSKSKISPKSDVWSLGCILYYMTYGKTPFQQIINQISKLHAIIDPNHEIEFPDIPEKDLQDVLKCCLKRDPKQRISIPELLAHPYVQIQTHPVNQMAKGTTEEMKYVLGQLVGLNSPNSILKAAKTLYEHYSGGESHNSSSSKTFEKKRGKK
Conditions: at 0.1 µM.

The subject of experiment [15] is T6, Receptor-type tyrosine-protein kinase FLT3 (Homo sapiens), P36888 [D835Y].
T6 sequence (whole entry): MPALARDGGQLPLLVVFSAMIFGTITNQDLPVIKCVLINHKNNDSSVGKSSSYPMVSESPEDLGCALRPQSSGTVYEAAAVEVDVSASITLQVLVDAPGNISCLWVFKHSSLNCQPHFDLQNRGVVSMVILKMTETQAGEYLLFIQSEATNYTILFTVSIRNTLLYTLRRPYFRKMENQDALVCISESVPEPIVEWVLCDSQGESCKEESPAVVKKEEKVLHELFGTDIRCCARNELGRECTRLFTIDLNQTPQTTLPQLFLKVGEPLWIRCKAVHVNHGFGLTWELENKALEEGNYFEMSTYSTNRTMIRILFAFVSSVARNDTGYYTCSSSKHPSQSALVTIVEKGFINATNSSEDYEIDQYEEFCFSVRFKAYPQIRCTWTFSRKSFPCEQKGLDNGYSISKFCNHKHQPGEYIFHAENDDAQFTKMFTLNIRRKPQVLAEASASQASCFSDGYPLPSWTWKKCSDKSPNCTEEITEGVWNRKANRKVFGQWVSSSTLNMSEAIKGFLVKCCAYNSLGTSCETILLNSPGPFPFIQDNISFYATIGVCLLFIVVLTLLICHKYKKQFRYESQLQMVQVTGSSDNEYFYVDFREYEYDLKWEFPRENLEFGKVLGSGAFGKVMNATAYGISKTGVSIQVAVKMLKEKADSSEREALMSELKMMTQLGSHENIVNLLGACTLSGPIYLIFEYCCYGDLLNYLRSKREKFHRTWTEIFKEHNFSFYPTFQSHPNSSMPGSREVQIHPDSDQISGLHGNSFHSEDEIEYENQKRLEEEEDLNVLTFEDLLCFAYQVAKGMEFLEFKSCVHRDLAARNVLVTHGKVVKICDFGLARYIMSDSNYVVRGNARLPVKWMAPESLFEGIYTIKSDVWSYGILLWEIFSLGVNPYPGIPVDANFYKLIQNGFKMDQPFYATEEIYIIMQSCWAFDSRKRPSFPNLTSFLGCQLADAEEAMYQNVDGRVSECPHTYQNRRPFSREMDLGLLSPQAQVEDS
Particulars: at 1 µM.

Experiment [16] concerns the target Vascular endothelial growth factor receptor 3 (Homo sapiens) (UniProt P35916). Conditions: at 0.1 µM.
Experiment [17] has the same target. Particulars: at 1 µM.
Experiment [18] has as its target Macrophage colony-stimulating factor 1 receptor (Homo sapiens) (UniProt P07333). Particulars: at 0.1 µM.
The target is the same in experiment [19]. Particulars: at 1 µM.
Experiment [20] has as its target Tyrosine-protein kinase Fyn (Homo sapiens) (UniProt P06241). Conditions: at 0.1 µM.

Sequence of Serine/threonine-protein kinase PLK1 (Homo sapiens) (P53350 whole entry): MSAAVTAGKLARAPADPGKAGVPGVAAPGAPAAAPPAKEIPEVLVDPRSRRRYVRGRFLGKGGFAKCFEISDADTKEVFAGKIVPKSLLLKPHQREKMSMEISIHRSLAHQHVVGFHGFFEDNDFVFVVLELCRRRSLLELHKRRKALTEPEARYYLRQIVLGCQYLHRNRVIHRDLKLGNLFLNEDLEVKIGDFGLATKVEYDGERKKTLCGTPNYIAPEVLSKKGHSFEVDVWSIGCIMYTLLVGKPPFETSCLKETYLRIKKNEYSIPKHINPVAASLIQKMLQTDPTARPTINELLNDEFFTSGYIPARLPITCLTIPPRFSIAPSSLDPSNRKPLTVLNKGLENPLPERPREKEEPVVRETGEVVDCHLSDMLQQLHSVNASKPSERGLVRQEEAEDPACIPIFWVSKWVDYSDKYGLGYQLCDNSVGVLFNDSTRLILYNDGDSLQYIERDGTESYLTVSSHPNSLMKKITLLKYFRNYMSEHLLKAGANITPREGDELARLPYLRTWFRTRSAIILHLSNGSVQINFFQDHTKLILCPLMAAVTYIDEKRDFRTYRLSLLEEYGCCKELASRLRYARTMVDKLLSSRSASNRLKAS
Sequence of Serine/threonine-protein kinase Nek7 (Homo sapiens) (Q8TDX7 whole entry, looked up): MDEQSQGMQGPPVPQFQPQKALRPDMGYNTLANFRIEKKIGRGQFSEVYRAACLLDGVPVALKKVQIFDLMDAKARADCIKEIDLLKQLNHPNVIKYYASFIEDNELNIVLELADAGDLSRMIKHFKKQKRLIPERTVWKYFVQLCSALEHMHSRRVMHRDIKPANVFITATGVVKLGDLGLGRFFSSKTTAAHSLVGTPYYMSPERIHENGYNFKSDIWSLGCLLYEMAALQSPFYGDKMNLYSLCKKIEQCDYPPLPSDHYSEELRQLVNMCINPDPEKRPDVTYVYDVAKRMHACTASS
Sequence of Vascular endothelial growth factor receptor 3 (Homo sapiens) (P35916 whole entry): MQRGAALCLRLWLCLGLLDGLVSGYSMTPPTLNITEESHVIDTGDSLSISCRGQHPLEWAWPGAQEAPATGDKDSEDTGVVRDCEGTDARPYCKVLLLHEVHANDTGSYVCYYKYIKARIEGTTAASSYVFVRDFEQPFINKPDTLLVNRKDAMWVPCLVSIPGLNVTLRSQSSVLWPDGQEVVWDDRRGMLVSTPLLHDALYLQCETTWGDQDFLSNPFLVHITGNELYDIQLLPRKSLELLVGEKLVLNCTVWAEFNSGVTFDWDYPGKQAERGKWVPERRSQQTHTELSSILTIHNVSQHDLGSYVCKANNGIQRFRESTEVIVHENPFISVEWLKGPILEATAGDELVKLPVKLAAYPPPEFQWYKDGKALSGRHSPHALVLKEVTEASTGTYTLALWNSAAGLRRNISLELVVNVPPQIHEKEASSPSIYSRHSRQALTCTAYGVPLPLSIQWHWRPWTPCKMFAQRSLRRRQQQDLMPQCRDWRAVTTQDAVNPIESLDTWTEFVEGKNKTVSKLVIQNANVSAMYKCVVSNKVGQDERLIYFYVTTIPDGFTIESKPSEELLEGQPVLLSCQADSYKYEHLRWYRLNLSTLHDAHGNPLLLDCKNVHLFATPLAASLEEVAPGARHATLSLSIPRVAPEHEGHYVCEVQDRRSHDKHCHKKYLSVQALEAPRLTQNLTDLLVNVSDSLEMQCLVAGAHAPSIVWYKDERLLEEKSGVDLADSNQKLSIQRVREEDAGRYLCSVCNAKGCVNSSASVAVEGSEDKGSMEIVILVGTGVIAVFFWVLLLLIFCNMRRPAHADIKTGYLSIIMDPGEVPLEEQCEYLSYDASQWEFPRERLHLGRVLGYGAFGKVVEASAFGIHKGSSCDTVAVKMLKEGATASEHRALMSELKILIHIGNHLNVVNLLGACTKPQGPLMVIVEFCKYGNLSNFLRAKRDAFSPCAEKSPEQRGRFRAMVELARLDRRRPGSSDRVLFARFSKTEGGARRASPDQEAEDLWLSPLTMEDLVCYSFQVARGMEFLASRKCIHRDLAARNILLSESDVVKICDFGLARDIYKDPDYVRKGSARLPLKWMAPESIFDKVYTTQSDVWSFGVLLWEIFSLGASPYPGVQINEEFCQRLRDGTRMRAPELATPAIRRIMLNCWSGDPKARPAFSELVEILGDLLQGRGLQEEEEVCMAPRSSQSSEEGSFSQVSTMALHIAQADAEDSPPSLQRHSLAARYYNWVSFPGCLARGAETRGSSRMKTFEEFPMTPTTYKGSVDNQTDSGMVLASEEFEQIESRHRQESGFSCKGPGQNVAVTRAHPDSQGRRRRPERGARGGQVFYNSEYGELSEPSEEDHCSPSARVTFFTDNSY
Sequence of Macrophage colony-stimulating factor 1 receptor (Homo sapiens) (P07333 whole entry): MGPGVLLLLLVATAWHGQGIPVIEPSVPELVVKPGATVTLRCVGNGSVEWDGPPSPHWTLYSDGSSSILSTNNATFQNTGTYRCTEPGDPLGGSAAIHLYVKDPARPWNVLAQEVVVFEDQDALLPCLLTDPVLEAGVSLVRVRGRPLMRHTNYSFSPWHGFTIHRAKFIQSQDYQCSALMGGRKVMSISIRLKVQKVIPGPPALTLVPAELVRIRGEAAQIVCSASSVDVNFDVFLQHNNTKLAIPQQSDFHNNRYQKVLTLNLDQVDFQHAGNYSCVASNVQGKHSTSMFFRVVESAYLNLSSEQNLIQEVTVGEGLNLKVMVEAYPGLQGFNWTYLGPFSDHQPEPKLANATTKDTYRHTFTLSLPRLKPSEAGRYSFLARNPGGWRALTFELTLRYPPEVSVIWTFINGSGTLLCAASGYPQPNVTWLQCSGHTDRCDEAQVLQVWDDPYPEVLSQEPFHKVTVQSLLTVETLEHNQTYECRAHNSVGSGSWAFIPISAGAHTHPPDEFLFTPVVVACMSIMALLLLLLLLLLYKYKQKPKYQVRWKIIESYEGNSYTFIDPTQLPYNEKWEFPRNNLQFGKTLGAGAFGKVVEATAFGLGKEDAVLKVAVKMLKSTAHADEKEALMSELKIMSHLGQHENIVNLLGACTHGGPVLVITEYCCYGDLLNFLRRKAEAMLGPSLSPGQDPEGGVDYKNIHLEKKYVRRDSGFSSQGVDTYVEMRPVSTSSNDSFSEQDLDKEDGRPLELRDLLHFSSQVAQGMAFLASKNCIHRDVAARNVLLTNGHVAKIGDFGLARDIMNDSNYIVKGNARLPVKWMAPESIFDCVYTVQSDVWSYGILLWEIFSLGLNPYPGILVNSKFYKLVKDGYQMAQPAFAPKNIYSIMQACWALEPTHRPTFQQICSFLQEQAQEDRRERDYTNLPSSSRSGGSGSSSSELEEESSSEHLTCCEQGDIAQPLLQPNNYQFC
Sequence of Serine/threonine-protein kinase Nek6 (Homo sapiens) (Q9HC98 whole entry): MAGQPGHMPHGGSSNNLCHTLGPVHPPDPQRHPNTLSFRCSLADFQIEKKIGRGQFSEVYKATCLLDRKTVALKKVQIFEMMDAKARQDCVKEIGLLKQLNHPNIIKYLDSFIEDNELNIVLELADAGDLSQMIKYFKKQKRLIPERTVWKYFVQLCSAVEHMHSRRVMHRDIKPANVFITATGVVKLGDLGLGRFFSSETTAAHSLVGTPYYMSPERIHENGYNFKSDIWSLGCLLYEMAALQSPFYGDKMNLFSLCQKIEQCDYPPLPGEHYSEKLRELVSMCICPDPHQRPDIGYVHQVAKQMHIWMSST
Sequence of Tyrosine-protein kinase Fyn (Homo sapiens) (P06241 2-537 limits assumed): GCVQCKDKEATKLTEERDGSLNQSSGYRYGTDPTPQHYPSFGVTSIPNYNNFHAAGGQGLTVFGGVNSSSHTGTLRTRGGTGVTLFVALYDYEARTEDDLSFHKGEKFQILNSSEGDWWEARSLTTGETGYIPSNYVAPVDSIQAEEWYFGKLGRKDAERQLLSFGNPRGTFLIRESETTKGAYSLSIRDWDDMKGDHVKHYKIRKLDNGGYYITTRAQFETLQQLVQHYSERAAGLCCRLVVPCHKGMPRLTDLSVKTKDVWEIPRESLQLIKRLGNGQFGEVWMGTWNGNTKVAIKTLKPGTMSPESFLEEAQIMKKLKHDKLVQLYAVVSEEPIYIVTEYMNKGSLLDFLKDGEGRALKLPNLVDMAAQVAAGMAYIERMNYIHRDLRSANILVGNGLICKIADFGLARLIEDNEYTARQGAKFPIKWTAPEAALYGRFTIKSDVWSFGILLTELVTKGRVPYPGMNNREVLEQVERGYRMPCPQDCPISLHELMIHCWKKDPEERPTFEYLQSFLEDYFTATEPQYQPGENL

On to `NS(=O)(=O)c1ccc(-c2cc3ccncc3cc2OCc2ccccc2)cc1`, for which the inhibition stood at 2.21% in [1]; 2.31% in [2]; 2.44% in experiment [3]; 3.99% in experiment [4]; 3.04% in experiment [5]; 3.18% in [6]. For the same molecule, the inhibition came out at 3.3% in [7]; 5.28% in [8]; 4.88% in experiment [9]; 9.27% in experiment [10]; 7.84% in experiment [11]; 2.8% in experiment [12]. In addition, the inhibition in experiment [13] was 1.7%; in experiment [14], 9.2%; in experiment [15], 1.86%; in experiment [16], -1.68%; in experiment [17], 1.58%; in [18] it was -0.56%. Besides, the figures for the inhibition in [19] and in experiment [20] were 1.76% and 1.04%, respectively.

Regarding `C[C@@H](Oc1cc(-n2cnc3ccc(OCC4CCN(C)CC4)cc32)sc1C(N)=O)c1ccccc1C(F)(F)F`, the inhibition in experiment [1] was -1.35%; in experiment [2] it was 18.4%; in experiment [3], 60.5%; in experiment [4], 23.6%; in [5], 69.2%; in experiment [6] it was -1.61%. For the same molecule, the inhibition was 0.33% in experiment [7]; -2.74% in [8]; -0.71% in experiment [9]; 88.3% in experiment [10]; 102% in experiment [11]; 91.6% in experiment [12]. For the same molecule, the inhibition in experiment [13] is 94.3%; in [14], 1.25%; in [15] it was 20.9%; in experiment [16], 1.45%; in experiment [17], 18.6%; in experiment [18], -4.84%. Further, the inhibition was found to be 8.46% in experiment [19] and 2.33% in experiment [20].
